PubChem BioAssay (EPA / NIEHS)
Records with an inconclusive call do not appear. Activity calls are given as the source filed them. Rule for the calls, unless noted: active = hit-call score of the fitted dose curve at least 0.9, where 1 is the maximum; inactive = score below 0.9.

Assays:
[1] = CCTE_Shafer_MEA_dev_firing_rate_mean: CCTE's Neural Network Formation Assay for Mean Firing Rate, Shafer Lab (AID 2284031)
In short: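 Read-out: spike count/recording length, averaged over active electrodes, then AUC across days 5, 7, 9, 12. Rat cortical cultures on MEA; continuous 12-day exposure, media and treatment renewed DIV 5, 9; DMSO baseline.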

[2] = CCTE_Shafer_MEA_dev_active_electrodes_number: CCTE's Neural Network Formation Assay for Number of Active Electrodes, Shafer Lab (AID 2284040; active = hit-call score of the fitted dose curve at least 0.9, where 1 is the maximum)
In short: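 Developing rat cortical networks on MEAs, exposed DIV 0–12. Value is the AUC of active-electrode counts (≥5 spikes/min) from days 5, 7, 9, 12, relative to DMSO.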

[3] = CCTE_Shafer_MEA_dev_burst_rate: CCTE's Neural Network Formation Assay for Burst Rate, Shafer Lab (AID 2284042)
In short: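 Cells plated, treated day 0; recorded DIV 5, 7, 9, 12; fed and re-treated DIV 5, 9. Endpoint: bursts per recording time, active-electrode well mean, trapezoidal AUC, fitted in decreasing direction against DMSO baseline.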

[4] = target: Estrogen receptor (Homo sapiens) (UniProt P03372); assay: CCTE_Deisenroth_AIME_96WELL_LUC_Active: CCTE's 96-well Estrogen Receptor Transactivation Assay with AIME metabolic competence (ERTA luciferase; metabolism positive), Deisenroth Lab (AID 2284023; active = hit-call score of the fitted dose curve at least 0.9, where 1 is the maximum)
In short: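 Metabolism-positive mode: induced rat hepatic S9 in alginate microspheres conditions test solutions (0.002 - 200 uM, 10 points) for 2 hours. VM7Luc4E2 ER luciferase reporter cells then exposed 24 h; positive-direction fit against 17beta-estradiol, n=4 typical.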

[5] = target: Estrogen receptor (Homo sapiens) (UniProt P03372); assay: CCTE_Deisenroth_AIME_96WELL_LUC_Inactive: CCTE's 96-well Estrogen Receptor Transactivation Assay without AIME metabolic competence (ERTA luciferase; metabolism negative), Deisenroth Lab (AID 2284025; active = hit-call score of the fitted dose curve at least 0.9, where 1 is the maximum)
In short: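 Metabolism-negative arm: chemicals (0.002–200 uM, 10 points) incubated 2 h with alginate-water microspheres, then medium moved onto VM7Luc4E2 cells for 24 h luciferase read-out. Positive direction vs 17beta-estradiol; n≥4 experiments.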

[6] = target: Estrogen receptor (Homo sapiens) (UniProt P03372); assay: CCTE_Deisenroth_AIME_384WELL_LUC_Active: CCTE's 384-well Estrogen Receptor Transactivation Assay with AIME metabolic competence (ERTA luciferase; metabolism positive), Deisenroth Lab (AID 2284030; active = hit-call score of the fitted dose curve at least 0.9, where 1 is the maximum)
In short: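 In this metabolism-positive format, a 2-hour exposure to alginate-immobilized rat S9 precedes a 24 hour luciferase transactivation readout in VM7Luc4E2 cells. Dosing spans 10 concentrations from 0.002 to 200 uM.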

[7] = target: Estrogen receptor (Homo sapiens) (UniProt P03372); assay: CCTE_Deisenroth_AIME_384WELL_LUC_Inactive: CCTE's 384-well Estrogen Receptor Transactivation Assay without AIME metabolic competence (ERTA luciferase; metabolism negative), Deisenroth Lab (AID 2284038; active = hit-call score of the fitted dose curve at least 0.9, where 1 is the maximum;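 note: hits raise estrogen receptor luciferase signal so potencies reflect agonists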)
In short: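 Metabolism-negative mode: AIME lids stamped in alginate-water, no hepatic S9. 2 h chemical incubation → medium onto VM7Luc4E2 ERTA, 24 h. Readout luciferase luminescence; gain-of-signal fit vs 17beta-estradiol. Conc. 0.002 - 200 uM.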

[8] = CCTE_Deisenroth_AIME_384WELL_CTox_Inactive: Cytotoxicity Assessment (CTOX) in CCTE's 384-well Estrogen Receptor Transactivation Assay without AIME metabolic competence (metabolism negative), Deisenroth Lab (AID 2284039; active = hit-call score of the fitted dose curve at least 0.9, where 1 is the maximum;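 note: cell viability via live-cell protease substrate cleaved to fluorescent probe; cells exposed 24 h to medium preincubated 2 h with alginate-water beads without S9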)
In short: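 Metabolism-negative arm: chemicals (10-point, 0.002 - 200 uM) preincubated 2 h with alginate-water lids, medium moved onto VM7Luc4E2 cells for 24 h. Fluorescent live-cell protease readout; bidirectional curve fit.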

[9] = target: Estrogen receptor (Homo sapiens) (UniProt P03372); assay: CCTE_Deisenroth_AIME_384WELL_LUC_Shift: CCTE's 384-well Estrogen Receptor Transactivation Assay with AIME metabolic competence data shift (ERTA luciferase; difference in metabolism positive and negative), Deisenroth Lab (AID 2284041);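 note: shift is response with S9 minus without S9 so positive means metabolism raised ER signal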
In short: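 Here, parent compounds undergo 2 h phase I metabolism by PB/BNF-induced rat S9 before 24 h transactivation in VM7Luc4E2 cells; the curve models S9-positive minus S9-negative response over a 10-point series.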

[10] = CCTE_Deisenroth_AIME_384WELL_CTox_Active: Cytotoxicity Assessment (CTOX) in CCTE's 384-well Estrogen Receptor Transactivation Assay with AIME metabolic competence (metabolism positive), Deisenroth Lab (AID 2284037; active = hit-call score of the fitted dose curve at least 0.9, where 1 is the maximum;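 note: chemicals first conditioned 2 h by alginate-bound induced rat liver S9 before cells; activity means signal loss indicating cell death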)
In short: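 VM7Luc4E2 breast cells received medium pre-incubated 2 h with chemical over alginate microspheres holding induced male Sprague Dawley rat liver S9; viability read 24 h later by protease-substrate fluorescence. Loss of signal, bidirectional fit, 0.002–200 uM.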

Measured: AC50

Chain of Estrogen receptor (Homo sapiens) (P03372 whole entry, looked up): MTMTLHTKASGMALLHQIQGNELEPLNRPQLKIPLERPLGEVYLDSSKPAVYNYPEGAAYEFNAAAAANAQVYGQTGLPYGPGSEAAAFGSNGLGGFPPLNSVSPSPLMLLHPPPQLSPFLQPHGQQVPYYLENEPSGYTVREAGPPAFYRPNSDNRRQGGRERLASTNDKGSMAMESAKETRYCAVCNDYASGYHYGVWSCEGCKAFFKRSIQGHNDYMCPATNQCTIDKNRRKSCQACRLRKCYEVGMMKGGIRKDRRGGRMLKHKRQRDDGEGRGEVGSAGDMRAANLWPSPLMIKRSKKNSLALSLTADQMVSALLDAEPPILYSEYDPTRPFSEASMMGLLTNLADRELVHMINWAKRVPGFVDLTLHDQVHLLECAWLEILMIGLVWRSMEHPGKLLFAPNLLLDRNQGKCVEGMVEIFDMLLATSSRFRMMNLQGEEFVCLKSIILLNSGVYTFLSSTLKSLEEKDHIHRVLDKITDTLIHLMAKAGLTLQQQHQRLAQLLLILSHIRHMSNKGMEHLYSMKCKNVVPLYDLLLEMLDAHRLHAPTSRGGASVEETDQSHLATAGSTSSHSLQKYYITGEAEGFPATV

FC(F)(F)C(F)(F)CNCC(F)(F)C(F)(F)F
inactive: [1] | [2] | [3]

C#C[C@]1(O)CC[C@H]2[C@@H]3CCc4cc(OC)ccc4[C@H]3CC[C@@]21C
active: [4] 0.1 nM | [5] 0.372 nM

CNC(=S)NC
inactive: [6] | [7] | [8] | [9]

CC/C=C\CCOC(C)=O
inactive: [6] | [10] | [8] | [9]

OCC(F)(F)C(F)(F)C(F)(F)C(F)(F)C(F)(F)C(F)F
inactive: [1] | [2] | [3]

OC[C@@H](O)[C@@H](O)[C@H](O)[C@@H](O)CO
inactive: [1] | [2] | [3]

N=C(N)C(F)(F)C(F)(F)C(F)(F)C(F)(F)C(F)(F)C(F)(F)C(F)(F)F
inactive: [1] | [2] | [3]

O=P(O)(O)OCCC(F)(F)C(F)(F)C(F)(F)C(F)(F)C(F)(F)C(F)(F)F
inactive: [1] | [2] | [3]
